Inconclusive results are not listed. Entries that show only a call come without a potency. A number with no mark means an inactive call. Activity calls are given as the source filed them. Unless noted, calls come from the whole dose curve; as a rule, active = well fitted curve in the direction sought with a large enough effect in the repeat runs; inconclusive = weak or mixed curves; inactive = no such curve, though single readings can be large; an effect the other way counts as inactive or inconclusive.
Key:
[1] = qHTS assay to identify small molecule antagonists of the thyroid receptor (TR) signaling pathway (AID 743065); note: nearly all actives have a fitted effect of over 55% in size
Outline: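 GH3.TRE-Luc rat pituitary cells (two TREs driving luciferase) were dosed with compound, then stimulated with 1 nM T3 (final) for 23.5 h at 37 C. ONE-Glo luminescence was the read-out, with CellTiter-Fluor fluorescence as the cytotoxicity counter-screen.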

[2] = test system: thyroid hormone receptor (rat, GH3 cells); assay: qHTS assay to identify small molecule agonists of the thyroid receptor (TR) signaling pathway (AID 743066; calls by dose curve; note: potency is the fitted concentration of half-maximal effect)
[3] = qHTS assay to identify small molecule antagonists of the estrogen receptor alpha (ER-alpha) signaling pathway - cell viability counter screen (AID 743074; calls by dose curve; note: nearly all actives have a fitted effect of over 45% in size)
[4] = target: Estrogen receptor (Homo sapiens) (UniProt P03372); assay: qHTS assay to identify small molecule agonists of the estrogen receptor alpha (ER-alpha) signaling pathway (AID 743075; calls by dose curve)
[5] = target: Estrogen receptor (Homo sapiens) (UniProt P03372); assay: qHTS assay to identify small molecule agonists of the estrogen receptor alpha (ER-alpha) signaling pathway using the BG1 cell line (AID 743079); details: BG1Luc4E2 cells, ERE-luciferase agonist, 22 h; note: nearly all actives have a fitted effect of over 20% in size
[6] = qHTS assay to identify small molecule antagonists of the estrogen receptor alpha (ER-alpha) signaling pathway using the BG1 cell line (AID 743080; calls by dose curve;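 note: BG1 cells stimulated with 17beta-estradiol alongside compound; nearly all actives have a fitted effect of over 25% in size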)
Outline: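 Quantitative HTS on the Tox21 10K library: BG1 cells with endogenous ER-alpha and ERE-luciferase reporter, 17beta-estradiol stimulation, 21.5 h compound exposure, luminescence endpoint with parallel fluorescence cytotoxicity counter-read.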

[7] = qHTS assay to identify small molecule antagonists of the estrogen receptor alpha (ER-alpha) signaling pathway using the BG1 cell line - cell viability counter screen (AID 743081);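 note: compound given together with 17beta-estradiol as the ER stimulus; nearly all actives have a fitted effect of over 45% in size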
Aromatase (Homo sapiens) = Aromatase (Homo sapiens) (UniProt P11511); assay: qHTS assay to identify aromatase inhibitors (AID 743083); note: nearly all actives have a fitted effect of over 55% in size
[8] = qHTS assay to identify aromatase inhibitors - cell viability counter screen (AID 743084);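 note: cells stimulated with testosterone during compound exposure; nearly all actives have a fitted effect of over 55% in size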
[9] = target: Estrogen receptor (Homo sapiens) (UniProt P03372); assay: qHTS assay to identify small molecule antagonists of the estrogen receptor alpha (ER-alpha) signaling pathway (AID 743069; active = well fitted curve in the direction sought with a large enough effect in the signal ratio in the repeat runs, not every such curve was filed as active; the % refers to the signal ratio)
Outline: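 In this cell-based reporter format, GripTite HEK293 cells harbouring ER-alpha-UAS-bla were grown overnight with 2% charcoal-stripped FBS, dosed with DMSO-dissolved compounds, then challenged with 17beta-estradiol. After 18 hr at 37C, beta-lactamase activity was detected by FRET fluorescence.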

Chain of Estrogen receptor (Homo sapiens) (P03372 whole entry, looked up): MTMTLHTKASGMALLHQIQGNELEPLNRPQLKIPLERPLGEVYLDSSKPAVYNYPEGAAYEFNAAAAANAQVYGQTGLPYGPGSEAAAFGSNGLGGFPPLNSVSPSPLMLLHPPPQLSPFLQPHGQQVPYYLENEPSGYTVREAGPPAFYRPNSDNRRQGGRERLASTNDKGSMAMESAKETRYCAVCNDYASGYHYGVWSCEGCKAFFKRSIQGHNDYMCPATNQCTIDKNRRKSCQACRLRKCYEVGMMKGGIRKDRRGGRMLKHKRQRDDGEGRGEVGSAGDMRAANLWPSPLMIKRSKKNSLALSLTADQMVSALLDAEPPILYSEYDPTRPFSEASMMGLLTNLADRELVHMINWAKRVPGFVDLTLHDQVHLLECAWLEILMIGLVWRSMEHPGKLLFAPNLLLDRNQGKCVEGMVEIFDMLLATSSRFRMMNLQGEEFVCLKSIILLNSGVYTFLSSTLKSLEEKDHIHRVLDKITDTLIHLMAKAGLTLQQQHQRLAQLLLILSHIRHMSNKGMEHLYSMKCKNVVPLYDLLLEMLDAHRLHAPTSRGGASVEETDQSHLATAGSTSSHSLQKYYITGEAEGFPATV
Chain of Aromatase (Homo sapiens) (P11511 whole entry, looked up): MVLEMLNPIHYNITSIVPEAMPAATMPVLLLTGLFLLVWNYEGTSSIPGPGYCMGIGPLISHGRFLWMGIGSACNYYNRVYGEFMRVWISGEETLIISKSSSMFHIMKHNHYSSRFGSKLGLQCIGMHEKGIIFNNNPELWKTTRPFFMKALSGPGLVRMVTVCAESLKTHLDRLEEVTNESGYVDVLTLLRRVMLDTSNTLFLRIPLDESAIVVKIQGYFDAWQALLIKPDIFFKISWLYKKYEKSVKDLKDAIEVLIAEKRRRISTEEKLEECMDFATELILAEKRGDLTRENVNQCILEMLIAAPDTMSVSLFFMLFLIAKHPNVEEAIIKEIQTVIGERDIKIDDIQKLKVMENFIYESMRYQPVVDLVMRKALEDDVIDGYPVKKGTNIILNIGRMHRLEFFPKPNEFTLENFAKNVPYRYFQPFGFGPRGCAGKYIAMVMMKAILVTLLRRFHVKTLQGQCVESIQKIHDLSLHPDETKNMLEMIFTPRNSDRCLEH

Structure (SMILES)	Potency [1]	Potency [2]	Potency [3]	Potency [4]	activation ([5]; at 95 µM (top of the series)) [%]	Potency [6]	Potency [7]	Potency (Aromatase (Homo sapiens))	Potency [8]	activation ([5]; at 70.3 µM (top of the series)) [%]	Potency [9]
CC(C)(C)C(=O)Cl	inactive	inactive	inactive	inactive	-4.71	inactive	inactive	inactive	inactive	–	–
O=C(CCl)NCO	inactive	inactive	inactive	inactive	–	inactive	inactive	inactive	inactive	-9.09	–
CC(C)(C)C(=O)C(Cl)Cl	inactive	inactive	inactive	–	–	–	inactive	–	–	–	–
NCC1(CC(=O)O)CCCCC1	inactive	inactive	inactive	–	–	–	inactive	inactive	inactive	–	–
BrCC1CO1 (stereo not drawn)	inactive	inactive	inactive	inactive	8.58	inactive	inactive	inactive	inactive	–	–
O=C(Cl)c1ccccc1	inactive	inactive	inactive	inactive	1.6	inactive	inactive	inactive	inactive	–	–
Cc1ccc2c(c1)C1CN(C)CCC1N2 (stereo not drawn)	inactive	inactive	inactive	inactive	–	inactive	inactive	inactive	inactive	-4.51	–
NNC(N)=O	inactive	inactive	inactive	inactive	-3.44	inactive	inactive	inactive	inactive	–	–
C/C=C/CC#N	inactive	inactive	–	inactive	–	inactive	inactive	inactive	inactive	–	inactive
CC#Cc1cc(C)nc(Nc2ccccc2)n1	inactive	inactive	–	inactive	–	–	inactive	inactive	inactive	–	inactive
CCOC(=O)CC(SP(=S)(OC)OC)C(=O)OCC (stereo not drawn)	inactive	inactive	inactive	inactive	–	inactive	inactive	inactive	inactive	–	–
NC(=O)OCCCc1ccccc1	inactive	inactive	inactive	inactive	–	inactive	inactive	inactive	inactive	2.88	–
CC(C)NCC(O)c1ccc([N+](=O)[O-])cc1 (stereo not drawn)	inactive	inactive	inactive	–	–	–	inactive	inactive	inactive	–	–
CCOC1Oc2ccc(OS(C)(=O)=O)cc2C1(C)C (stereo not drawn)	inactive	inactive	–	–	–	–	–	inactive	inactive	–	inactive
O=C(O)C(Br)(Br)Br	inactive	inactive	inactive	inactive	–	inactive	inactive	inactive	inactive	6.64	–
Clc1ccc(C(Cl)(Cl)Cl)cn1	inactive	inactive	inactive	inactive	–	–	inactive	inactive	inactive	-9.37	–
CCN(CC)CCOC(=O)C(O)(c1ccccc1)c1ccccc1	inactive	inactive	inactive	inactive	–	inactive	inactive	inactive	inactive	1.82	–
CCC1(c2ccccc2)CCC(=O)NC1=O (stereo not drawn)	inactive	inactive	inactive	inactive	–	inactive	–	inactive	inactive	2.78	–
OCC(Cl)CCl (stereo not drawn)	inactive	inactive	inactive	inactive	–	inactive	inactive	inactive	inactive	3.3	–
N[C@@H](Cc1ccc(Oc2cc(I)c(O)c(I)c2)c(I)c1)C(=O)O	inactive	168 nM (active)	inactive	inactive	–	inactive	inactive	inactive	inactive	-1.5	–
CC(=O)CN(CC(C)=O)N=O	inactive	inactive	inactive	inactive	–	inactive	inactive	inactive	inactive	-5.98	–
CCCC[N+](=O)[O-]	inactive	inactive	inactive	inactive	–	inactive	inactive	inactive	inactive	8.37	–
CCN(CC)C1CCCCC1	inactive	inactive	inactive	inactive	–	inactive	inactive	inactive	inactive	6.19	–
Cl/C=C/CCl	inactive	inactive	inactive	–	–	–	inactive	inactive	inactive	–	–
CCCC(C)C1(CC)C(=O)N=C(S)NC1=O (stereo not drawn)	inactive	inactive	inactive	–	–	–	inactive	inactive	inactive	–	–

— PubChem BioAssay (Tox21)
